Biological target: AMP-activated protein kinase, AMPK (Homo sapiens) (UniProt P54646+O43741+P54619+Q9UGJ0+Q9Y478+Q13131+Q9UGI9)
Experiment: AMP-dependent Kinase enzyme assay. An in vitro enzyme assay that detects ADP turnover that is directly proportional to AMPK activity. This uses naive AMPK that is activated during the assay with MK-8722
Type: functional
Design: scale not given: direction of the effect not stated beside the values
Conditions: 30 µM

Compared with `O=C1NC(C(=O)NCc2cccnc2Oc2ccccc2F)CO1` (stereo not given), `O=C(Cc1ccon1)NC1CCCN(c2ccccc2F)C1=O` (stereo not given) is lower in Percent Effect: 4.53% for the first, 1.71% for the second.

Going from `COCC(NC(=O)c1cn2ccsc2n1)c1ccnn1C` (stereo not given) to `CC(C(=O)Nc1nccs1)N(C)Cc1cccc(C#N)c1` (stereo not given), the Percent Effect rises from -19.1% to 8.51%.

Compared with `Cc1nccn1-c1nccnc1C1CCCN(C2CCCC2)C1` (stereo not given), `Cc1cc(C)c2c(NCc3nncn3C3CCCCC3)ncnc2n1` is lower in Percent Effect: 12.6% for the first, -0.11% for the second.

Compared with `Cc1noc(C)c1CC(=O)N1CCCC(n2ccnc2C)C1` (stereo not given), `Cc1cnn(C2CCCN(C(=O)c3cc(-c4ccco4)[nH]n3)C2)c1` (stereo not given) is lower in Percent Effect: -4.43% for the first, -19.9% for the second.

First: CC(C)c1nc(C2CCCN2CCNS(C)(=O)=O)no1 (stereo not given)
Second: CS(=O)(=O)N1CCCCC1c1ccc(Nc2cnccn2)nc1 (stereo not given)
The Percent Effect of the first is higher: 9.75% for the first, 4.25% for the second.

Going from `c1nc(N2CCOCC2)sc1-c1cncn1CCCN1CCCCC1` to `CCc1cc(=O)[nH]c(-c2ccc(NC(C)CN3CCOCC3)nc2)n1` (stereo not given), the Percent Effect falls from -0.295% to -2.92%.

Compared with `CN(CCNC(=O)Nc1nccs1)Cc1ccc(F)cc1`, `O=C(NCc1ccc(Br)c(F)c1)Nc1cn[nH]c1` is higher in Percent Effect: -0.57% for the first, -0.537% for the second.

Compared with `Cc1ccc(CCc2nc(C3CCOC3)no2)o1` (stereo not given), `CS(=O)(=O)Cc1noc(CN(Cc2ccco2)c2ccccc2)n1` is lower in Percent Effect: 10.1% for the first, 3.02% for the second.

First: CC1C(=O)NCCN1CCOc1ccc(C#N)cc1 (stereo not given)
Second: Cc1cccc(COc2ccc(C(C)N)cc2)c1 (stereo not given)
The Percent Effect of the first is higher: 3.66% for the first, -5.16% for the second.

First: Cc1cc(CN(C)C(=O)CNS(=O)(=O)c2cccs2)no1
Second: COc1ccc(CN(C)C(=O)CN2CC(n3cc(C)cn3)C2)cc1F
The Percent Effect of the first is higher: 7.18% for the first, -3.71% for the second.

Compared with `CCc1noc(C(C)N2CCN(Cc3noc(C4CC4)n3)CC2)n1` (stereo not given), `Cc1cccc2nc(CN3CCC(N4CCN(C)C4=O)CC3)cn12` is higher in Percent Effect: 0.498% for the first, 6.81% for the second.

First: CCc1cc(NCCCc2nc(C)no2)nc(-c2ccncc2)n1
Second: Cc1ccc(Oc2cc(CN)ccn2)cc1C
The Percent Effect of the first is higher: -1.39% for the first, -98.1% for the second.

Compared with `CCc1nnc(CS(=O)(=O)c2ccc(C)cc2)n1C`, `CC(C)(O)CCc1cccc(C(=O)NCc2cnn3cccnc23)c1` is lower in Percent Effect: 6.29% for the first, -0.643% for the second.

First: O=C(NCc1cccnc1-n1cncn1)c1cc(Cl)ccn1
Second: O=C(NCc1sc2ccccc2c1Cl)c1cc2n(n1)CCNC2
The Percent Effect of the first is lower: -11.1% for the first, 10.8% for the second.

Compared with `CN1CCCC1CCNC(=O)c1ccccc1-n1cc(CN)cn1` (stereo not given), `O=C(CCn1cnnn1)N1CCCC(CO)(CCc2ccccc2)C1` (stereo not given) is lower in Percent Effect: 11.2% for the first, 6.31% for the second.

Compared with `O=C(O)c1cnc(OCC2CC2)c(Cl)c1`, `Cc1cc(C(=O)NCCN2CCC(C)CC2)nn1C(C)(C)C` is higher in Percent Effect: -1.49% for the first, 5.48% for the second.

Going from `COc1cccc2ccc(N3CCC(O)(C(=O)O)CC3)nc12` to `Cc1nc(N)cc(C2(C)CCCNC2)n1` (stereo not given), the Percent Effect rises from 1.15% to 14.2%.

Going from `CC1(C)CC(CN2CCC3(CCC(=O)N(CCO)C3)CC2)CCO1` (stereo not given) to `CCCC1(CO)CCCN(C(=O)CN2CCN(CC)CC2)C1` (stereo not given), the Percent Effect falls from -1.98% to -3.5%.

Compared with `CN(CC1CCCCO1)c1nc2c(cc1C(N)=O)CCC2` (stereo not given), `Cn1ccnc1CNC(=O)CC1CCCCO1` (stereo not given) is higher in Percent Effect: -5.23% for the first, -3.14% for the second.

Going from `COCc1cc(N(C)Cc2cc(C(C)(C)C)n[nH]2)ncn1` to `Cc1nc2c(c(=O)[nH]1)CN(C(=O)CCC1CCCN(C)C1)C2` (stereo not given), the Percent Effect rises from -7.3% to 12%.
